Values joined by “and” are separate entries in the source; they are usually repeats but may differ in a detail not shown here. Equal entries are not always repeated. The panel holds about 83,000 compounds, 20% with a hit somewhere; the sample as a whole holds those more often.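 Single-concentration screen, 48 h exposure, 96-well plates. Endpoint: percent growth. Below 10 = active.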 A number with no mark means an inactive call. Active and inactive are the calls of the source.

This note sets out measurements from PubChem BioAssay (NCI).

For this assay, the system named is MDA-MB-468 breast. Briefly: NCI-60 one-dose screen, 48 h (100 = growth as untreated, 0 = no growth, -100 = all killed). The note with it: 10 µM unless noted.
Turning to `C=CC[PH+](c1ccccc1)c1ccccc1.C=CC[PH+](c1ccccc1)c1ccccc1.[Pt+2].[S-]c1nc2ccccc2[nH]1.[S-]c1nc2ccccc2[nH]1`, the growth was -14% (active).

With `COC(=O)[C@@H](C)C[C@H](Cc1ccc2ccccc2c1)NC(=O)c1csc([C@@H](C[C@H](C(C)C)N(C)C(=O)[C@@H](NC(=O)[C@H]2CCCCN2C)C(C)C)OC(C)=O)n1`, the growth was 67%.

As for `O=[N+]([O-])c1cc[n+]([O-])c2ccccc12`, the growth is -60.4% (active).

For the compound `COc1ccc(C(=O)c2sc3nc4c(cc3c2N)N2CCC4CC2)cc1OC`, the growth was 72.2%.

As for `O=[N+]([O-])c1ccc(P(=O)(O)O)cc1`, the growth was 102%.

As to `Cc1ccccc1O`, the growth is 103%.

Consider `O=C1c2ccccc2C(=O)N1N1CC1c1ccccc1` (stereo not given), for which the growth was 104%.

With `COc1ccc(/C=C\c2cc(OC)c(OC)c(OC)c2)c(NS(=O)(=O)c2ccc(C)cc2)c1O`, the growth is 23.2%.

With `CN[C@]1(c2ccccc2Cl)CCCC[C@H]1NCCCN1CCN(C)CC1`, the growth is 85.2%.

Regarding `CCC(CC)(c1ccccc1)C(OC(N)=O)c1ccccc1` (stereo not given), the growth was 75.8%.

`O=[N+]([O-])/C=C/c1ccc(Cl)cc1[N+](=O)[O-]`: the growth is -55.9% (active).

In the case of `CCOP(=O)(Nc1ccc2c(c1)/C(=N/NC(N)=S)c1ccccc1-2)OCC`, the growth is 86%.

As for `COC(=O)[C@@H](C)C[C@H](Cc1ccccc1)NC(=O)c1nc([C@@H](C[C@H](C(C)C)N(C)C(=O)[C@@H](NC(=O)[C@H]2CCCN2C)C(C)C)OC(C)=O)sc1C`, the growth is 1.81% (active).

Regarding `OC1CCCCC1N1CCC(c2ccccc2)CC1` (stereo not given), the growth is 116%.

With `CC[C@@H](C)C(=O)O[C@H]1[C@H](O)[C@H]2[C@@H](CN3C[C@@H](C)CC[C@H]3[C@@]2(C)O)[C@@H]2C[C@]34O[C@]5(O)[C@@H](OC(=O)[C@@](C)(O)CC)CC[C@@]3(C)[C@@H]5[C@@H](OC(C)=O)[C@@H](OC(C)=O)[C@H]4[C@@]21O`, the growth was 90.6%.

In the case of `CCC1([N+](=O)[O-])COP(=O)(NCc2cccnc2)OC1` (stereo not given), the growth is 104%.

`COc1ccc(C(=O)c2ccc([As]=O)cc2)cc1` (stereo not given): the growth was -74.8% (active).

`C[C@@H]1CC[C@@H]2[C@@H]1[C@H](OC(=O)/C=C/C1CCCCC1)[C@]1(C3CCCCC3)C[C@@H](OC(=O)CO)[C@@]2(C)O1`: the growth was 59.5%.

In the case of `CC1=C2C(=C[C@@](C)(COC(=O)c3ccc(S(=O)(=O)F)cc3)[C@@H]2O)C(=O)[C@](C)(O)C12CC2`, the growth was -78.8% (active).

Consider `COc1ccc(N(CC(=O)NCCC[Te]c2ccccc2)C(=O)CNC(=O)OC(C)(C)C)cc1`, for which the growth was 92.6%.

For `C=CC(=O)NC(O)C(Cl)(Cl)Cl` (stereo not given), the growth is 121%.

Take `O=[N+]([O-])c1ccc2cnn(CSP(=S)(c3ccccc3)c3ccccc3)c2c1`: the growth was 43.1%.

As for `CN[C@@]1(c2ccccc2Cl)CCCC[C@@H]1NCC1CCCO1` (stereo not given in full), the growth was 96.3%.

Take `CCCCCCCC(=O)OCC/C=C/C1OC1C1OC(=O)/C=C\C=C\c2nc(oc2C)/C=C(/C)CCC2OC2C1OC(=O)NC(C)=O` (stereo not given): the growth was -51.1% (active).

For the compound `CO/N=C1\CC[C@]2(C)[C@H]3CC[C@]4(C)C(=O)CC[C@H]4[C@@H]3C[C@@H]3SC(N)=N[C@@]32C1`, the growth is 88.8%.

Take `C[C@]12CC[C@H]3[C@@H](CC4SC(N)=NC45C/C(=N/NC(N)=O)CC[C@]35C)[C@@H]1CCC2=O` (stereo not given in full): the growth was -46.2% (active).

Take `CC(C)CCC1(CCCl)C(=O)NC(=O)NC1=O`: the growth is 90.1%.

Take `CC[C@H](C)[C@H](NC(=O)[C@H]1CCCCN1C)C(=O)N(C)[C@H](CC(=O)c1nc(C(=O)N[C@@H](Cc2ccccc2)C[C@H](C)C(=O)O)cs1)C(C)C`: the growth is 62.3%.

In the case of `O=[P+](O)c1ccccc1`, the growth was 114%.

Regarding `CC(C)(O)/C=C/C(=O)[C@](C)(O)[C@H]1[C@H](O)C[C@@]2(C)[C@H]3CC=C4[C@@H](C[C@H](O)C(=O)C4(C)C)[C@]3(C)C(=O)C[C@]12C`, the growth is -23.4% (active).

On to `CCCCCCCCCCCCCCCCCC1OCC(COC(=O)O[C@@H](C(=O)O[C@H]2C[C@@]3(O)[C@@H](OC(=O)c4ccccc4)[C@@H]4[C@]5(OC(C)=O)CO[C@@H]5C[C@H](O)[C@@]4(C)C(=O)[C@H](OC(C)=O)C(=C2C)C3(C)C)[C@@H](NC(=O)c2ccccc2)c2ccccc2)O1` (stereo not given in full), for which the growth was 3.29% (active).

As for `O=[As]c1ccc(C(=O)c2ccc(Oc3ccccc3)cc2)cc1` (stereo not given), the growth is -85.6% (active).

For the compound `O=C1CCC(=O)N1SC(Cl)(Cl)Cl`, the growth was 116%.

With `COC12CC3(C)C(C4=CC(=O)OC4)CCC3(O)C3CCC4=CC(=O)CCC4(CO1)C32` (stereo not given), the growth was 101%.

On to `CCn1c2ccccc2c2cc(C(=O)c3cccc4c3CCCN4)ccc21`, for which the growth was 96.4%.

For `CCN(CC)c1ccc2c(c1)OC(N)=C(C#N)C2c1cc(OC)c2c(c1)OCO2` (stereo not given), the growth was -9.24% (active).

As for `CN(C)[C@@H]1C(=O)C(C(N)=O)=C(O)[C@@]2(O)C(=O)C3=C(O)c4c(O)ccc(Cl)c4[C@@](C)(O)[C@H]3C[C@@H]12`, the growth was 105% and 101%.

For `O=[N+]([O-])c1cccc([As]=[As]c2cccc([N+](=O)[O-])c2)c1` (stereo not given), the growth was -78.5% (active).

`CC12CCC(=O)C=C1CCC1C2CCC2(C)C(C(=O)COC(=O)Cc3ccc(N(CCCl)CCCl)cc3)CCC12` (stereo not given): the growth was 64.1%.

On to `O=C(CC1(O)C(=O)N(Cc2ccccc2)c2ccc(Br)cc21)c1ccc(C(=O)NCC2CCC3(CC2)OOC2(CCCCC2)OO3)cc1` (stereo not given), for which the growth was 27.9%.
